Sampled rows, rich in hits. Any-hit rate of the full collection: about 6.6%.
TGFb SMAD3 inh: qHTS for Inhibitors of TGF-b | HepG2 CAGA-GFP TGF-b/SMAD3 reporter, GFP fluorescence, 18 h; TGF-beta stimulated, 500 pg/mL final | Potency, µM (highest dose often 46.1 µM), inactives show top-dose activity, negative = inhibition, actives largely listed as inhibitors | 410,000 tested, 1.2% active; also: % is scaled to controls: 0 for no effect and ±100 for the full control effect; nearly all actives have a fitted effect of over 65% in size
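Per well, imaged GFP fluorescence of HEPG2 CAGA-GFP cells gives the signal; cells get compound, then TGF-beta (500 pg/mL final), 18 h at 37 degrees C; %Activity versus -TGF-beta and +DMSO controls.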
HT1080 IDH1KD tx: qHTS for induction of synthetic lethality in tumor cells producing 2HG: qHTS for the HT-1080-IDH1KD cell line; HT-1080 IDH1 knockdown viability, ATP luminescence, 48 h; Potency, µM (titrated, usually from 46.1 µM), for the others: at the highest dose activity, negative = toxicity, hits mostly cytotoxic; 360,000 tested, 2% active; AID 686971, 2013;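 also: 0% = DMSO wells and -100% = cell-free medium wells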
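Knockdown cells (IDH1KD HT-1080) received compounds 2 h after plating at 750 cells/well and were kept 48 h at 37 °C in 5% FBS RPMI. A CellTiter-Glo luminescence read gave % activity for curve fitting.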
HepG2 tox: qHTS for Inhibitors of TGF-b: Cytotox Counterscreen; HepG2 CAGA-GFP viability, ATP luminescence, 18 h; Potency, µM (top dose mostly 46.1 µM), for the others: at the top dose activity change, negative = cytotoxicity, usual class: cytotoxic; 410,000 tested, 0.76% active
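CellTiter-Glo luminescence gave cytotoxicity after 18 hours at 37 degrees C. The cells were HepG2 CAGA-GFP in 1% FBS DMEM, stimulated with 500 pg/mL TGF-beta after compound addition. %Activity was normalised to no-cell wells (complete cell-killing) and DMSO (no toxicity), and curves were fitted and classified.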
KB-3-1 tox: qHTS assay for MDR1-selective chemotherapeutics: Primary screen using the parental adenocarcinoma cell KB-3-1; KB-3-1 viability, CellTiter-Glo ATP luminescence, 72 h; Potency, µM (highest dose often 46.1 µM), usual class: cytotoxic; 400,000 tested, 1.4% active; also: % is scaled to controls: 0 for no effect and ±100 for the full control effect; nearly all actives have a fitted effect of over 60% in size
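Cells are dispensed, compounds pinned in, plates held at 37 °C for 72 h, then CellTiter-Glo is added and luminescence read after 10 minutes. Cell line: parental KB-3-1 in phenol-red-free DMEM, 10% FBS.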
KB-V1 cytotox: qHTS assay for MDR1-selective chemotherapeutics: Primary screen using the drug-selected MDR subline cells KB-V1 | Potency, µM (top dose mostly 46.1 µM), hits mostly cytotoxic | KB-V1 MDR cells viability, CellTiter-Glo, 72 h | 400,000 tested, 3.4% active; also: % is scaled to controls: 0 for no effect and ±100 for the full control effect; nearly all actives have a fitted effect of over 60% in size
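qHTS viability screen in drug-selected KB-V1 MDR cells: 72 h compound treatment at 37 degrees C, ATP luminescence end point.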
HT1080NT lethal: qHTS for induction of synthetic lethality in tumor cells producing 2HG: qHTS for the HT-1080-NT fibrosarcoma cell line; Potency, µM (doses to about 46.1 µM), without a hit: at the highest dose activity, negative = less viability, hits mostly cytotoxic; 360,000 tested, 1.6% active; HT-1080-NT fibrosarcoma viability, CellTiter-Glo ATP luminescence, 48 h;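 also: NT is the 2HG producing partner of a matched IDH1 knockdown line; 0% = DMSO-treated cells and -100% = media-only wells without cells; nearly all actives have a fitted effect of over 55% in size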
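Viability of the 2HG-overproducing fibrosarcoma line after 48 hours of compound exposure at 37 degrees C was determined by luminescence with CellTiter-Glo, and concentration-effect curves were then fitted and categorized.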
Active calls of the source: *; i = inactive; u = inconclusive; x = not tested or not shown. Calls follow the shape of the dose curve; as a rule, active = well fitted curve in the direction sought with a large enough effect; inconclusive = small, poorly fitted or top-dose-only effect, or another doubt; inactive = no such curve, though single readings can be large; an effect the other way counts as inactive or inconclusive. Potency is read from the fitted curve at half-maximal effect.

SMILES	TGFb SMAD3 inh	HT1080 IDH1KD tx	HepG2 tox	KB-3-1 tox	KB-V1 cytotox	HT1080NT lethal
O=C(CN1/C(=C(/O)c2ccccc2)C(=O)c2ccccc2S1(=O)=O)c1ccccc1	-6.9%	-16.6%	-25.5%	u	1.46µM*	-23.0%
O=C(c1cc(C2CCCCN2C(=O)OCCF)on1)N1CCOCC1 (centres undefined)	-10.8%	12.9%	-8.7%	i	i	28.7%
N#Cc1ccc(C(=O)Nc2ccc(Cl)c(-c3nc4cc(Cl)ccc4o3)c2)c(F)c1	-4.1%	x	-21.9%	i	i	x
CCNC(=S)N(CCc1c(C)[nH]c2ccc(Cl)cc12)Cc1ccco1	u	u	-34.5%	23.1µM*	i	u
O=C(c1cc(COc2c(F)cccc2F)on1)N1CCC(c2ccncc2)CC1	-16.0%	-25.7%	-24.7%	23.1µM*	u	u
C#CC1(O)CCC2C3CCC4=C(CCC(=O)C4)C3CCC21C (centres undefined)	-12.1%	6.0%	-22.3%	u	1.46µM*	-6.0%
COc1cccc(C(=O)NC(C)c2ccc(Br)cc2)c1 (centres undefined)	3.2%	-10.2%	-5.9%	i	i	-6.8%
CCOC(=O)N1C(=O)[C@](c2ccc(Cl)cc2)(C(C)C)N1C(=O)OCC	u	-29.5%	10µM*	i	i	-20.5%
COc1cccc(/C=N/NC(=O)C(=O)N/N=C/c2cccc(OC)c2O)c1O	-7.9%	6.1%	-19.2%	u	i	-7.8%
CCN1/C(=C/c2ccc3cc(C)ccc3[n+]2CC)Sc2cc(C)c(C)cc21	84.9%	11.6µM*	-12.8%	1.84µM*	u	18.4µM*
CC(C)[C@H](NC(=O)OC(C)(C)C)c1cc(C(=O)N[C@@H](C)c2ccccc2)c(N)s1	x	-2.4%	x	i	i	-6.7%
CCc1nc2c(OCc3cc(Cl)cc(Cl)c3)cccn2c1N(C)C(=O)CC(C)C	u	u	-52.5%	i	i	u
COCCCn1c(SCC(=O)Nc2ccccc2OC)nc2c(sc3ccccc32)c1=O	u	x	6.0%	x	x	x
O=C(CSc1ccc(-c2ccncc2)nn1)N1CCN(c2ccccc2)CC1	-2.3%	9.7%	-6.9%	i	14.6µM*	11.4%
Brc1ccc(N/N=C(/N=Nc2nn[nH]n2)c2ccccc2)cc1	u	2.91µM*	3.6%	i	u	u
CN(c1cccc(NC(=O)c2ccc(C(C)(C)C)cc2)c1)S(C)(=O)=O	-0.9%	u	-24.3%	u	u	23.1µM*
CC1CN(CCOc2ccccc2-c2ccccc2)CC(C)O1 (centres undefined)	-21.4%	-4.2%	-19.1%	u	20.6µM*	4.4%
Nc1nc(N)c(S(=O)(=O)c2ccccc2)c(Nc2ccc(Br)cc2)n1	u	x	-36.5%	i	i	x
COc1ccc(C=CC(=O)c2c(OC)cc(OC)c(OC)c2O)cc1	u	u	-42.3%	i	u	-20.6%
COc1ccc(CC(N)c2csc(Nc3cc(NCc4ccco4)ncn3)n2)cc1 (centres undefined)	u	u	11.2µM*	i	i	u

Compound activity from PubChem BioAssay.
